Assay [1] is described as follows: HepG2 liver cancer cell viability effects, profiling panel, resazurin fluorescence, 24 h, PK04 Diversity Set (AID 1172). Note: test concentration not given here. As to conditions: higher = more signal. For orientation: The colour change of resazurin is a common sign of viable cells or microbes.
Assay [2] is described as follows: basal S. cerevisiae growth modulation, no modifier, primary screen, OD600, strain BY4716, 24 h, basal condition (AID 1173). As to conditions: OD600, 24 h, higher = more signal, called active from +8 up or from −8 down.
Assay [3] is described as follows: MM1S myeloma cell viability, profiling panel, resazurin fluorescence, basal, 24 h, PK04 Diversity Set (AID 1174).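 Note: MM1S multiple myeloma cell line; test concentration not given here.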 Particulars: higher = more signal, called active from +8 up or from −8 down.
Assay [4] concerns the target Dihydroorotate dehydrogenase (quinone), mitochondrial (Plasmodium falciparum (isolate 3D7)) (UniProt Q08210). The experiment in a line: PfDHODH enzyme inhibitors, primary screen, biochemical, C-terminal His tag, absorbance 600 nm (AID 1175).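 Note: recombinant parasite enzyme with a five histidine tag at its C terminus; test concentration not given here.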 Particulars: DCIP absorbance 600 nm, higher = more signal, called active from +8 up or from −8 down.
The nature of assay [5]: P. aeruginosa biofilm formation inhibitors, primary screen, strain PAO1, LB-PBS medium, absorbance 600 nm (AID 1176). Note: test concentration not given here. Particulars: P. aeruginosa PAO1 growth/biofilm, A600, 12 h; higher = more signal.
Assay [6] is described as follows: S. cerevisiae RM11-1a growth modifiers, primary screen, strain RM11-1a, OD600, basal, 24 h (AID 1177).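 Note: cultures grown under basal conditions with no added stressor; test concentration not given here.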 Particulars: OD600, 24 h, higher = more signal, called active from +8 up or from −8 down.
The nature of assay [7]: E. coli acrAB mutant growth effects, primary screen, E. coli filamentation inducers, strain DRC39, OD650, 24 h (AID 1178).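 Note: growth measured as culture turbidity by optical density at 650 nm; test concentration not given here.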 As to conditions: higher = more signal, called active from +8 up or from −8 down.
A short description of assay [8]: E. coli acrAB mutant growth effects, primary screen, E. coli filamentation inducers, strain DRC39, OD650, 48 h (AID 1179).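 Note: screen aims at cell division blockers that make cells filament.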 Particulars: E. coli DRC39 delta-acrAB growth, higher = more signal, called active from +8 up or from −8 down.
Assay [9] is described as follows: RPMI8226 myeloma cell viability, profiling panel, resazurin fluorescence, basal, 24 h, PK04 Diversity Set (AID 1180).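 Note: RPMI8826 multiple myeloma cell line at 5000 cells per well; test concentration not given here.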 As to conditions: higher = more signal.
For assay [10], the target named is E3 ubiquitin-protein ligase XIAP (Homo sapiens) (UniProt P98170). The experiment in a line: XIAP binders, primary screen, biophysical, small-molecule microarray, fluorescence 635 nm (AID 1181).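 Note: score merges 667 nm emission and signal to noise over triplicate slides.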 As to conditions: small-molecule microarray binding, higher = more signal.

Active and inactive are the calls of the source. Unless noted, the rule behind the calls is not given here.

Sequence of Dihydroorotate dehydrogenase (quinone), mitochondrial (Plasmodium falciparum (isolate 3D7)) (Q08210 whole entry, looked up): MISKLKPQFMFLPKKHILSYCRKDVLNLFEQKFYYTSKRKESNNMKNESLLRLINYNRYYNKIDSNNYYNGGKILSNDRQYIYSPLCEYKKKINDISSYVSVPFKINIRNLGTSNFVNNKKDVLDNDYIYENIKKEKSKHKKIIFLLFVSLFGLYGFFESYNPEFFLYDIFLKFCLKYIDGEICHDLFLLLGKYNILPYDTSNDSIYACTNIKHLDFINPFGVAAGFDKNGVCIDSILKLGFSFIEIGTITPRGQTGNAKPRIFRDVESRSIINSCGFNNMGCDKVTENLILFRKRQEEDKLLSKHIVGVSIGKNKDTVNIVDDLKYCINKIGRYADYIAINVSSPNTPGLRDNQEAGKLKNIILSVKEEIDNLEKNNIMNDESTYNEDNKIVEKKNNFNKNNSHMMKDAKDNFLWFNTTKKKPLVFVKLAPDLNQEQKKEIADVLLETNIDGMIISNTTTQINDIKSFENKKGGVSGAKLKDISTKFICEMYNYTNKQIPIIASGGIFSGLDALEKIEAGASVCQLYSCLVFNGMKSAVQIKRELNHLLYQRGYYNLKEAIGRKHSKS
Sequence of E3 ubiquitin-protein ligase XIAP (Homo sapiens) (P98170 whole entry, looked up): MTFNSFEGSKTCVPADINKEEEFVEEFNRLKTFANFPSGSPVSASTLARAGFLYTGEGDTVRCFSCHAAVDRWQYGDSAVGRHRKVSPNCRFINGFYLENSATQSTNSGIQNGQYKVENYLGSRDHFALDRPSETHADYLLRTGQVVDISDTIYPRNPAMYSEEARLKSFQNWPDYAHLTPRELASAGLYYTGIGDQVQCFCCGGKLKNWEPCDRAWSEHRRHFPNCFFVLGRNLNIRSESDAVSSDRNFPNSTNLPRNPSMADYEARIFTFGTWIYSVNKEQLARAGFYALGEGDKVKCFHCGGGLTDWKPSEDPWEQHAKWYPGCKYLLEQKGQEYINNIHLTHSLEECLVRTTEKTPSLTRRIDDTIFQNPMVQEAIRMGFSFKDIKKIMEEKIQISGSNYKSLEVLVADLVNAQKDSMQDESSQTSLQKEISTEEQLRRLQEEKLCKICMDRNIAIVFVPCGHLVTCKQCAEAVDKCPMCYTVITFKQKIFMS

For the molecule `O=C(CS)NCCCCCNC(=O)[C@H]1C[C@H]2C(=O)NCC(=O)N2[C@H]1c1ccc(O)cc1`, the z-score was 1.33 in assay [1]; -0.208 (inactive) in [2]; 1.5 (inactive) in [3]; -0.832 (inactive) in [5]; -1.3 (inactive) in [6]; 0.268 (inactive) in [7]. The figures for the z-score in assay [8] and in [9] were 0.0249 (inactive) and 1.21, respectively. In addition, the composite z-score in [4] is -0.522 (inactive); in [10] it was 0.0621.
For `COC(=O)[C@@]1(Cc2ccc(OC)cc2)[C@H]2c3cc(C(=O)N(C)C)n(Cc4ccc(C(F)(F)F)nc4)c3C[C@H]2CN1C(=O)c1ccccc1`, the z-score was 0.133 in assay [1]; 0.794 (inactive) in [2]; -0.312 (inactive) in assay [3]; -0.0019 (inactive) in assay [5]; 0.44 (inactive) in assay [6]; -0.22 (inactive) in [7]. The z-score in [8] is -0.18 (inactive); in assay [9] it was 0.27. In addition, the composite z-score was -0.224 (inactive) in [4] and 0.333 in [10].
With `COC(=O)C(CC#Cc1ccc2c(c1)[C@]1(C(=O)N2)[C@H](c2ccccc2OCCO)N2[C@H](c3ccccc3)[C@H](c3ccccc3)OC(=O)[C@H]2[C@@H]1C(N)=O)C(=O)OC`, the z-score in assay [1] is -1.55; in assay [2], 0.858 (inactive); in assay [3] it was -9.28 (active); in [5], 1.18 (inactive); in [6] it was 1.77 (inactive); in [7], -0.0371 (inactive). The results for the z-score in assay [8] and in assay [9] were -0.156 (inactive) and -7.42, respectively. Besides, the composite z-score in [4] is -2.77 (inactive); in assay [10] it was 0.0223.
Regarding `COc1cc(CO)cc(I)c1O[C@H]1C=C(C(=O)NCCO)C[C@@H](N(C(=O)c2cc3ccccc3oc2=O)C2CCCCCC2)[C@@H]1O`, the z-score in [1] is -0.163; in assay [2], -1.66 (inactive); in [3], 1.11 (inactive); in assay [5], -0.377 (inactive); in assay [6], -0.0819 (inactive); in assay [7] it was 2.12 (inactive). Also, the z-score is 0.435 (inactive) in assay [8] and -0.335 in [9]. For the same molecule, the composite z-score in assay [4] is -0.346 (inactive); in assay [10] it was -0.154.
For the molecule `CCOc1cc(C(O)C2C=CC3C(=O)N(c4ccccc4)C(=O)C3N2Nc2ccc(C(C)C)cc2)ccc1O` (stereo not given), the z-score is -1.14 in assay [1]; -1.16 (inactive) in [2]; -0.988 (inactive) in assay [3]; 0.779 (inactive) in assay [5]; 1.68 (inactive) in assay [6]; -0.361 (inactive) in [7]. The z-score in assay [8] is -1.34 (inactive); in assay [9], -1.3. In addition, the values for the composite z-score in assay [4] and in assay [10] were 1.15 (inactive) and 0.0891, respectively.
In the case of `CN1C(=O)C2C=CC(C(O)C=Cc3ccc([N+](=O)[O-])cc3)N(Nc3ccccc3)C2C1=O` (stereo not given), the z-score was -0.891 in [1]; -4.48 (inactive) in [2]; -1.55 (inactive) in assay [3]; 1.41 (inactive) in assay [5]; -0.709 (inactive) in assay [6]; -0.377 (inactive) in assay [7]. The results for the z-score in assay [8] and in assay [9] were -0.668 (inactive) and -1.45, respectively. In addition, the composite z-score in [4] is -1.01 (inactive); in assay [10] it was 0.376.
As for `O=C1C2C=CC(C(O)c3ccc4c(c3)OCO4)N(Nc3ccc([N+](=O)[O-])cc3)C2C(=O)N1c1ccccc1` (stereo not given), the z-score is -0.415 in [1]; -0.13 (inactive) in assay [2]; -0.104 (inactive) in [3]; 0.0641 (inactive) in [5]; -0.729 (inactive) in [6]; -1.15 (inactive) in [7]. Also, the z-score in assay [8] is -0.411 (inactive); in [9], -0.56. For the same molecule, the composite z-score in [4] was -1.46 (inactive); in assay [10], 0.191.
As for `O=C(O)C1N=C(c2ccc(OCCCO)cc2)N(c2ccccc2)O1` (stereo not given), the z-score is -0.0554 in assay [1]; 0.0427 (inactive) in assay [2]; -0.258 (inactive) in assay [3]; -0.469 (inactive) in [5]; 0.0613 (inactive) in [6]; -0.351 (inactive) in [7]. Moreover, the z-score was 0.46 (inactive) in assay [8] and -0.219 in [9]. The composite z-score in [4] is -0.928 (inactive); in assay [10], -0.22.
Turning to `COCCCNC(=O)[C@@H]1c2ccccc2C(=O)N(Cc2ccccc2)[C@H]1c1ccc(CO)cc1`, the z-score in assay [1] is 0.0319; in [2] it was -0.141 (inactive); in [3] it was 0.0771 (inactive); in assay [5], 0.0993 (inactive); in [6], -0.575 (inactive); in assay [7], 0.38 (inactive). The values for the z-score in [8] and in assay [9] were 0.0879 (inactive) and 0.279, respectively. Also, the figures for the composite z-score in [4] and in assay [10] were -0.62 (inactive) and -0.0663, respectively.
On to `COC(=O)[C@@]1(Cc2ccc(F)cc2)[C@H]2c3cc(C(=O)N(C)C)n(Cc4ccc(C)o4)c3C[C@H]2CN1C(=O)c1ccccc1`, for which the z-score in assay [1] is -0.0869; in assay [2], 0.241 (inactive); in assay [3], 0.003 (inactive); in [5] it was 0.467 (inactive); in [6], -0.0282 (inactive); in [7], -0.359 (inactive). Further, the z-score was -0.192 (inactive) in assay [8] and -0.0803 in [9]. Further, the composite z-score in assay [4] is -0.631 (inactive); in assay [10], 1.87.
With `O=C(NCCN1CCOCC1)[C@@H]1c2ccccc2C(=O)N(Cc2cc(C(F)(F)F)cc(C(F)(F)F)c2)[C@H]1c1ccc(CO)cc1`, the z-score was -0.731 in assay [1]; 0.164 (inactive) in assay [2]; 0.0896 (inactive) in assay [3]; 0.224 (inactive) in [5]; 0.842 (inactive) in assay [6]; 1.06 (inactive) in assay [7]. In addition, the z-score in [8] was 0.321 (inactive); in assay [9], 0.0838. Further, the composite z-score in assay [4] is 0.434 (inactive); in assay [10], -0.242.
